Test results published in PubChem BioAssay (EPA / NIEHS).
Results filed as inconclusive are left out. Calls of active or inactive are those of the source. How the source made its calls, unless noted: active means hit-call score of the fitted dose curve at least 0.9, where 1 is the maximum; inconclusive means response in the unintended direction; inactive means score below 0.9.

Experiments:
[1] = ATG_TAL_CIS: Attagene CIS-FACTORIAL HepG2 Assay for human TAL Basal Promoter (AID 2282966; active means hit-call score of the fitted dose curve at least 0.9, where 1 is the maximum; inactive means score below 0.9;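 further: background control endpoint measuring basal TAL promoter reporter mRNA not a specific factor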); details: HepG2 Attagene cis-factorial TAL promoter reporter; actives raise or lower the signal
Summary of the method: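 Steps: transfect HepG2 with multiple reporter transcription units; dose 24 h; isolate RNA, reverse-transcribe, PCR-amplify, label with 6-FAM, digest with HpaI; resolve by capillary electrophoresis. Bidirectional fitting against DMSO baseline.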

[2] = ATG_TGFb_CIS: Attagene CIS-FACTORIAL HepG2 Assay for human Transforming Growth Factor (TGF) (AID 2282967; active means hit-call score of the fitted dose curve at least 0.9, where 1 is the maximum; inactive means score below 0.9); details: HepG2 Attagene CIS TGFb reporter, mRNA transcription; actives raise or lower the signal
Summary of the method: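 Liver HepG2 line, cis-factorial reporter panel, 24 h dosing. Quantitation: RT-PCR products labeled with 6-FAM, cut with HpaI, resolved by capillary electrophoresis; DMSO-referenced bidirectional analysis.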

[3] = ATG_VDRE_CIS: Attagene CIS-FACTORIAL HepG2 Assay for human Vitamin D Receptor Element (VDRE) (AID 2282968; active means hit-call score of the fitted dose curve at least 0.9, where 1 is the maximum; inactive means score below 0.9); details: HepG2 VDRE cis-reporter transcription, actives raise or lower the signal
Summary of the method: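 In transiently transfected HepG2 liver cells, gain or loss of reporter mRNA after 24 h exposure is scored relative to DMSO, using fluorescence detection by capillary electrophoresis of RT-PCR products.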

[4] = biological target: X-box-binding protein 1 (Homo sapiens) (UniProt P17861); experiment: ATG_Xbp1_CIS: Attagene CIS-FACTORIAL HepG2 Assay for human X-box Binding Protein 1 (XBP1) (AID 2282972; active means hit-call score of the fitted dose curve at least 0.9, where 1 is the maximum; inactive means score below 0.9); details: HepG2 XBP1 cis-element reporter, Attagene multiplex; actives raise or lower the signal
Summary of the method: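 After a 24-hour chemical exposure of HepG2 cells carrying cis-regulated reporters, reporter mRNA levels are assessed. Quantification uses RT-PCR, 6-FAM labelling and capillary electrophoresis. Gain- or loss-of-signal is fitted against DMSO.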

[5] = ATG_Hpa5_TRANS: Attagene TRANS-FACTORIAL HepG2 Assay for human GAL4-Hpa5 Hepatocyte Transcription Factor Basal Promoter (AID 2282975); details: HepG2 Attagene GAL4-Hpa5 transcription reporter;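 further: hits are increases in reporter mRNA over DMSO baseline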
Summary of the method: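 Basal-promoter GAL4 background control within the HepG2 trans-factorial panel of transiently transfected reporter units. Reporter mRNA is measured 24 h after dosing by RT-PCR and capillary electrophoresis, fitted for gain of signal versus DMSO.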

[6] = biological target: Bile acid receptor (Homo sapiens) (UniProt Q96RI1); experiment: ATG_FXR_TRANS: Attagene TRANS-FACTORIAL HepG2 Assay for Farnesoid X Receptor (FXR) (AID 2282979); details: HepG2 Attagene TRANS FXR-GAL4 reporter transcription;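 further: hits raise reporter mRNA above DMSO so AC50 marks FXR activation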
Summary of the method: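 After 24 h chemical treatment of transfected HepG2 cells, GAL4-UAS reporter transcripts driven by an exogenous FXR-GAL4 fusion were measured by RT-PCR and capillary electrophoresis. Increases over DMSO were fitted.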

[7] = biological target: Oxysterols receptor LXR-alpha (Homo sapiens) (UniProt Q13133); experiment: ATG_LXRa_TRANS: Attagene TRANS-FACTORIAL HepG2 Assay for human Liver X Receptor alpha (LXRa) (AID 2282980); details: HepG2 Attagene TRANS reporter, LXRa transactivation
Summary of the method: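 In this multiplexed TRANS system, compounds act on HepG2 cells carrying GAL4-UAS reporter units and a receptor-GAL4 fusion for 24 h. Induced reporter RNA is amplified, fluorescently labelled and sized by capillary electrophoresis, with DMSO as baseline.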

[8] = biological target: Oxysterols receptor LXR-beta (Homo sapiens) (UniProt P55055); experiment: ATG_LXRb_TRANS: Attagene TRANS-FACTORIAL HepG2 Assay for human Liver X Receptor beta (LXRb) (AID 2282981); details: HepG2 Attagene TRANS GAL4-LXRb reporter, mRNA
Summary of the method: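 Cells: HepG2, transiently transfected with GAL4-UAS reporter units plus LXRb-Gal4 fusion. Treatment: 24 h. Detection: reporter mRNA by RT-PCR, 6-FAM labelling, HpaI digestion, capillary electrophoresis.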

[9] = ATG_M_06_TRANS: Attagene TRANS-FACTORIAL HepG2 Assay for M06 Transcription Factor (Internal Marker) (AID 2282983); details: HepG2 Attagene TRANS M06 internal marker reporter;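 further: reporter transcript level by RT-PCR then capillary electrophoresis fluorescence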
Summary of the method: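 Internal-marker background readout from a multiplexed TRANS reporter system in HepG2; 24 h dosing; mRNA induction quantified by RT-PCR plus capillary electrophoresis fluorescence; DMSO as negative control and baseline.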

[10] = ATG_M_32_TRANS: Attagene TRANS-FACTORIAL HepG2 Assay for M32 Transcription Factor (Internal Marker) (AID 2282984); details: HepG2 Attagene TRANS M32 internal marker reporter
Summary of the method: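 Using transiently transfected HepG2 cells exposed to test chemicals for 24 h, reporter transcripts are converted to labelled cDNA fragments and quantified by capillary electrophoresis. DMSO defines the activity baseline.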

[11] = biological target: Nuclear receptor subfamily 4 group A member 2 (Homo sapiens) (UniProt P43354); experiment: ATG_NURR1_TRANS: Attagene TRANS-FACTORIAL HepG2 Assay for human Nuclear Receptor Related Protein 1 (NURR1) (AID 2282985); details: HepG2 Attagene TRANS reporter, mRNA readout
Summary of the method: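 Cells: HepG2, transiently transfected. Exposure: 24 h. Detection: fluorescence of labelled RT-PCR products separated by capillary electrophoresis; upward fit versus DMSO.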

[12] = biological target: Nuclear respiratory factor 1 (Homo sapiens) (UniProt Q16656); experiment: ATG_NRF1_CIS: Attagene CIS-FACTORIAL HepG2 Assay for human Nuclear Respiratory Factor 1 (NRF1) Orphan Gene (AID 2282987; active means hit-call score of the fitted dose curve at least 0.9, where 1 is the maximum; inactive means score below 0.9); details: HepG2 NRF1 cis-element reporter, Attagene multiplex; actives raise or lower the signal
Summary of the method: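 Endogenous NRF1-driven reporter transcription in transfected HepG2 cells after 24 h treatment. Readout: RT-PCR products, 6-FAM labelled and resolved by capillary electrophoresis; changes fitted both directions relative to DMSO.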

[13] = biological target: Estrogen receptor (Homo sapiens) (UniProt P03372); experiment: ATG_ERa_TRANS: Attagene TRANS-FACTORIAL HepG2 Assay for human Estrogen Receptor alpha (ERa) (AID 2282970); details: HepG2 Attagene TRANS ERa GAL4 reporter, mRNA
Summary of the method: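 Multiplexed cell-based reporter format in HepG2: chimeric ERa-Gal4 protein drives GAL4-UAS reporter transcription. Fluorescent reporter mRNA quantified by capillary electrophoresis 24 hours after dosing; endpoint fitted as signal gain against DMSO.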

[14] = ATG_M_19_TRANS: Attagene TRANS-FACTORIAL HepG2 Assay for M19 Transcription Factor (Internal Marker) (AID 2282974); details: HepG2 Attagene TRANS-FACTORIAL M19 internal marker reporter
Summary of the method: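 Background-control readout: after 24 h chemical exposure of transfected HepG2 carrying GAL4-driven reporter units, RNA was reverse-transcribed, amplified, fluorescently labeled and sized by capillary electrophoresis; gain-of-signal fit against DMSO.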

[15] = biological target: Nuclear receptor subfamily 1 group I member 3 (Homo sapiens) (UniProt Q14994); experiment: ATG_CAR_TRANS: Attagene TRANS-FACTORIAL HepG2 Assay for human Constitutive Androstane Receptor (CAR) (AID 2282969); details: HepG2 Attagene TRANS-FACTORIAL CAR reporter;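 further: activators raise reporter mRNA above DMSO so AC50 marks induction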
Summary of the method: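 Readout is reporter mRNA induction, quantified by fluorescent primer extension and capillary electrophoresis after RT-PCR. Cells were HepG2 transiently carrying chimeric NR-Gal4 constructs with GAL4-UAS reporters, treated for 24 h; activity scored upward from DMSO.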

[16] = biological target: Transcriptional activator Myb (Homo sapiens) (UniProt P10242); experiment: ATG_Myb_CIS: Attagene CIS-FACTORIAL HepG2 Assay for human Myeloblastosis (Myb) Proto-Oncogene Transcription Factor (AID 2282986; active means hit-call score of the fitted dose curve at least 0.9, where 1 is the maximum; inactive means score below 0.9); details: HepG2 Attagene CIS-FACTORIAL Myb reporter transcription; actives raise or lower the signal
Summary of the method: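 Reporter mRNA is quantified by RT-PCR and capillary electrophoresis 24 h after dosing HepG2 cells transfected with cis-regulated reporter units, which track endogenous transcription factor activity. Gain and loss of signal are fitted versus DMSO baseline.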

[17] = biological target: Hepatocyte nuclear factor 4-alpha (Homo sapiens) (UniProt P41235); experiment: ATG_HNF4a_TRANS: Attagene TRANS-FACTORIAL HepG2 Assay for human Hepatocyte Nuclear Factor 4 alpha (HNF4a) (AID 2282982); details: HepG2 HNF4a transactivation reporter, mRNA readout
Summary of the method: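 Transfected HepG2 reporter cells are dosed for 24 h; reporter RNA is reverse-transcribed, amplified, fluorescently labelled and HpaI-digested before CE sizing. Positive-direction fit against DMSO.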

Measured: AC50

Nuclear receptor subfamily 4 group A member 2 (Homo sapiens), sequence (P43354 whole entry, looked up): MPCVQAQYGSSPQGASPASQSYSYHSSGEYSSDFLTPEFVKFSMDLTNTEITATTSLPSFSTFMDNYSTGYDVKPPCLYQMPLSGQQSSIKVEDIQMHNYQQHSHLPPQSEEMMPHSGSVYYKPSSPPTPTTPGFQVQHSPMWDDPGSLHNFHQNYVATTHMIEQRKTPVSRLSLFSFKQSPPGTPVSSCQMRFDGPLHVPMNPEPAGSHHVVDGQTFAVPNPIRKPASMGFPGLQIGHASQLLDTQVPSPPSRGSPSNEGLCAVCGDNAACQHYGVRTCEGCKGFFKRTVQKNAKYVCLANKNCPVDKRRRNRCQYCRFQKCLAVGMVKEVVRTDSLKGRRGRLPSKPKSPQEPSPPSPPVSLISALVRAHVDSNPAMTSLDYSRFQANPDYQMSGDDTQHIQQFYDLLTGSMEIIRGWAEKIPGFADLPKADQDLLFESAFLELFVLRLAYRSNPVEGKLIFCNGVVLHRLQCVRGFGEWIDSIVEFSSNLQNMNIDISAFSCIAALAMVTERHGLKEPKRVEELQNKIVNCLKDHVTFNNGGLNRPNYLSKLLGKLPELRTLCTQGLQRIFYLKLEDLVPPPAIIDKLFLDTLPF
Nuclear respiratory factor 1 (Homo sapiens), sequence (Q16656 whole entry, looked up): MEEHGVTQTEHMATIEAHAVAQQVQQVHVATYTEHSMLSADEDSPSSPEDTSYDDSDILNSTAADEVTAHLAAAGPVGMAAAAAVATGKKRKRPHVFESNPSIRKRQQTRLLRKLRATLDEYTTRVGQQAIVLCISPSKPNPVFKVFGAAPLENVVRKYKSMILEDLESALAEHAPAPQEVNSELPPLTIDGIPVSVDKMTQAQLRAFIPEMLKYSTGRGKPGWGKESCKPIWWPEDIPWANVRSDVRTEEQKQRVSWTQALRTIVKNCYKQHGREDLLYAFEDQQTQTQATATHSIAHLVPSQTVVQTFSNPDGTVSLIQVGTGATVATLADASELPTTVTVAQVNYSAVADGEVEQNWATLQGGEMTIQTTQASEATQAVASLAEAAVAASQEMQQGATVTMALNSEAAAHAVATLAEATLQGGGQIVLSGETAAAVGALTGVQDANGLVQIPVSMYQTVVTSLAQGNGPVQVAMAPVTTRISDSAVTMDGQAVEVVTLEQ
X-box-binding protein 1 (Homo sapiens), sequence (P17861 whole entry, looked up): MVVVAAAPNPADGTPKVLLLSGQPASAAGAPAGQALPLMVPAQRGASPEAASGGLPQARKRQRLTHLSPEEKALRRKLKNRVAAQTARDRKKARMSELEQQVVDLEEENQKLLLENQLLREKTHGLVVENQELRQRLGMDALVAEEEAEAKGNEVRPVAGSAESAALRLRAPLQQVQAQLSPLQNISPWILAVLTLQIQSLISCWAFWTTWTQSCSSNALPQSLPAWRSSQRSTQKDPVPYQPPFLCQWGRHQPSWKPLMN
Estrogen receptor (Homo sapiens), sequence (P03372 whole entry, looked up, the tested form may be a part): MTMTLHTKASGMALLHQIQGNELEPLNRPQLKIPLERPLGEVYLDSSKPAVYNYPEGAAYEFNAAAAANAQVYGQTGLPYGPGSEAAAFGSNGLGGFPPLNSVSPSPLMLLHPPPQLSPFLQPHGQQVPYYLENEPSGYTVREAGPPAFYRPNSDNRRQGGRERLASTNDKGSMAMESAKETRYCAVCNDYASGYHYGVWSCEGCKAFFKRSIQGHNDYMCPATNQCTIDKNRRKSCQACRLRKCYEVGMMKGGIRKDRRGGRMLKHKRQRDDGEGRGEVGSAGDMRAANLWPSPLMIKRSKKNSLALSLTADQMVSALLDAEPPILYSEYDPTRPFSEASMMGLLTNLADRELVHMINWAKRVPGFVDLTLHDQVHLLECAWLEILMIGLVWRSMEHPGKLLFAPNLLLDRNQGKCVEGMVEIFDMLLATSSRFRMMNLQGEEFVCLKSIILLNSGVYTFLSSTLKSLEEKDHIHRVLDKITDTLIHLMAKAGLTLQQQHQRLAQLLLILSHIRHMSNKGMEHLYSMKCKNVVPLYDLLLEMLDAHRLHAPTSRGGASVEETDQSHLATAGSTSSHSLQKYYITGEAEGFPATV
Oxysterols receptor LXR-alpha (Homo sapiens), sequence (Q13133 whole entry, looked up, the tested form may be a part): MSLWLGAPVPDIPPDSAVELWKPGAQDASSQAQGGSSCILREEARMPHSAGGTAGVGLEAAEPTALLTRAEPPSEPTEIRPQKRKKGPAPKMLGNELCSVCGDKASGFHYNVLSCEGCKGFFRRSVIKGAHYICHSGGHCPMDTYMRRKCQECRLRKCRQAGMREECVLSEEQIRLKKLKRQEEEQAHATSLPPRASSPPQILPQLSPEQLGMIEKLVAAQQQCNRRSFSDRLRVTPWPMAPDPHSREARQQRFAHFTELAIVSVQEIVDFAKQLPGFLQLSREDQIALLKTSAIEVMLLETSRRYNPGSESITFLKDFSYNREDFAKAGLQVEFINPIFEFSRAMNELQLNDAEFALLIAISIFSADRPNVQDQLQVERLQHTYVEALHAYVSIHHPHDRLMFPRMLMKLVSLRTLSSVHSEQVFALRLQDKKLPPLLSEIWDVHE
Nuclear receptor subfamily 1 group I member 3 (Homo sapiens), sequence (Q14994 whole entry, looked up, the tested form may be a part): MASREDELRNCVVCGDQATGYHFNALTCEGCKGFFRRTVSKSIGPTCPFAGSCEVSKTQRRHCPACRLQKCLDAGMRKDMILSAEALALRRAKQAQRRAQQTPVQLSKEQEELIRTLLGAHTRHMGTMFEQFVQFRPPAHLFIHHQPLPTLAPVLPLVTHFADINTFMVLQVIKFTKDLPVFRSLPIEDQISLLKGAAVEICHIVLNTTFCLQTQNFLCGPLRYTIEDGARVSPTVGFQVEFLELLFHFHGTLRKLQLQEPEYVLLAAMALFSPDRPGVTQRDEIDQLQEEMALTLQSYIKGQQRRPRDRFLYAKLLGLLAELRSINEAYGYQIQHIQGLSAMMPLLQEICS
Transcriptional activator Myb (Homo sapiens), sequence (P10242 whole entry, looked up): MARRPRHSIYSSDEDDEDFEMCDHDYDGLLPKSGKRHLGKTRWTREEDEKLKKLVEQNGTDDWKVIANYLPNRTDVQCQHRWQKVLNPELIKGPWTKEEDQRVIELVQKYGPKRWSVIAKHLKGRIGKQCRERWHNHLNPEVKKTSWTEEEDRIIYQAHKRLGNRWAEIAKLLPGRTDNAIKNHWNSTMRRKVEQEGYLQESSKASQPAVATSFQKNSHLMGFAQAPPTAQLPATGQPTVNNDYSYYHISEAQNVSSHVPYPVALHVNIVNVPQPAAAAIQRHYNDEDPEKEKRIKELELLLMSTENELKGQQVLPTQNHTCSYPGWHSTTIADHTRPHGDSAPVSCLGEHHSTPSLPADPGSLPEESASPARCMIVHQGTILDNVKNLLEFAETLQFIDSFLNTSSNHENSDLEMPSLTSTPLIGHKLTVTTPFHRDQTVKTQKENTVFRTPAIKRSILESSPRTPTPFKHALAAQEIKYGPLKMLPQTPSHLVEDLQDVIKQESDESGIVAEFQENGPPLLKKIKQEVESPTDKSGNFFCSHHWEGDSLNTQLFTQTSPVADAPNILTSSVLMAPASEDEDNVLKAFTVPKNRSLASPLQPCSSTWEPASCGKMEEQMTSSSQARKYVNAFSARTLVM
Oxysterols receptor LXR-beta (Homo sapiens), sequence (P55055 whole entry, looked up, the tested form may be a part): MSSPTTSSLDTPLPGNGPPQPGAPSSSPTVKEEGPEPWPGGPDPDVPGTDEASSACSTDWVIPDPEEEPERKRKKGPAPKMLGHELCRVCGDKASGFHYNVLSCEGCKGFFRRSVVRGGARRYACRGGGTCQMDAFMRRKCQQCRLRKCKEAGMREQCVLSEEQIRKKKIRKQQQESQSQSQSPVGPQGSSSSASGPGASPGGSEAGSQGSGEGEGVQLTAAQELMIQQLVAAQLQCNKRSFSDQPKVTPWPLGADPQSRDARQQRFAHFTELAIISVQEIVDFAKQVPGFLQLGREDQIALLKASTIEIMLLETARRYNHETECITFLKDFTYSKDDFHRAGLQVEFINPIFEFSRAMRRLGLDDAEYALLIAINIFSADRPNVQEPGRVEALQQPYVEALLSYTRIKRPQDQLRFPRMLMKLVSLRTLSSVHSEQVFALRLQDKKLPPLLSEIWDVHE
Hepatocyte nuclear factor 4-alpha (Homo sapiens), sequence (P41235 whole entry, looked up): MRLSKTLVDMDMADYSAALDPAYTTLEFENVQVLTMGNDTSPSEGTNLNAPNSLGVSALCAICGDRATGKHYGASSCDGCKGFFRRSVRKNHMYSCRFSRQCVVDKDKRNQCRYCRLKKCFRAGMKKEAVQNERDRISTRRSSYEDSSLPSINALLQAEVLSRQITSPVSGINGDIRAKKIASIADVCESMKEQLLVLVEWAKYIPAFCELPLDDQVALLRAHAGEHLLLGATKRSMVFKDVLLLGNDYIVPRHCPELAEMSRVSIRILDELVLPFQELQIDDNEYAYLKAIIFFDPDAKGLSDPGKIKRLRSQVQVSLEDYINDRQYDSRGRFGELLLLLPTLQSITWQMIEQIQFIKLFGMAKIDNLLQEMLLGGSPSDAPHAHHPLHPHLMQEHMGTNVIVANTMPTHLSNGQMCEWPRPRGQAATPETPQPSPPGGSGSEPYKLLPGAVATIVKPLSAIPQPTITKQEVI
Bile acid receptor (Homo sapiens), sequence (Q96RI1 whole entry, looked up, the tested form may be a part): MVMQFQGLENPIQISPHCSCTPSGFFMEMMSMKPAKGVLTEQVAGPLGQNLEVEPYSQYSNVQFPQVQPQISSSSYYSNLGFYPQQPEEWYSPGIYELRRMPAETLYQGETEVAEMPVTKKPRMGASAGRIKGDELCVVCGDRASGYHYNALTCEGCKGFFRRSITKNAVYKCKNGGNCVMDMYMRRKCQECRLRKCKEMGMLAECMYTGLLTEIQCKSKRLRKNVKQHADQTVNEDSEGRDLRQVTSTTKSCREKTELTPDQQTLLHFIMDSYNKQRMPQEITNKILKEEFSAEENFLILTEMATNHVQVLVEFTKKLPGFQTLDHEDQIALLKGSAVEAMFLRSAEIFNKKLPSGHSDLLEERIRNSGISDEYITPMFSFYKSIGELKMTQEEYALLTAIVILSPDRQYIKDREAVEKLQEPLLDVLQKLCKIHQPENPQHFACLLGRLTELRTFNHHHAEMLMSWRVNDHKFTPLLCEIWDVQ

CS(=O)(=O)c1ccc(C(=O)C2C(=O)CCCC2=O)c([N+](=O)[O-])c1
not listed: [13] | [14] | [15] | [16] | [17]
inactive: all other assays above

Cn1c(-c2ccccc2)cc(-c2ccccc2)[n+]1C
not listed: [5] | [6] | [9] | [11] | [15] | [16] | [17]
inactive: all other assays above

O=C(O)c1c(Cl)ccc2cc(Cl)cnc12
not listed: [5] | [6] | [7] | [9] | [10] | [11] | [17]
inactive: all other assays above

CCOc1cc(C(C)(C)C)ccc1C1COC(c2c(F)cccc2F)=N1 (stereo not given)
active: [3] 1.36 µM
inactive: [1] | [2] | [15] | [13] | [4] | [14] | [10] | [12]

Nc1cnn(-c2ccccc2)c(=O)c1Cl
not listed: [6] | [9] | [11] | [16] | [17]
inactive: all other assays above

N#CN=C1SCCN1Cc1ccc(Cl)nc1
not listed: [3] | [6] | [9] | [15] | [17]
inactive: all other assays above

COC(=O)NC(=S)Nc1ccccc1NC(=S)NC(=O)OC
active: [3] 50 µM
not listed: [6] | [9] | [10] | [14] | [15]
inactive: all other assays above

COCC(C)N(C(=O)CCl)c1c(C)csc1C (stereo not given)
inactive: [1] | [2] | [13] | [4] | [8] | [9] | [10] | [11] | [12]
active: [3] 1.84 µM

CNC(=O)N(C)c1nnc(C(C)(C)C)s1
not listed: [6] | [14] | [15] | [16] | [17]
inactive: all other assays above

CC(C)Oc1cccc(NC(=O)c2ccccc2C(F)(F)F)c1
active: [3] 17.6 µM
not listed: [6] | [9] | [15] | [17]
inactive: all other assays above

Cc1ccc(N=CN(C)C=Nc2ccc(C)cc2C)c(C)c1
inactive: [1] | [2] | [3] | [15] | [4] | [8] | [9] | [12]
